# From publication PMC7862700, “An all-to-all approach to the identification of sequence-specific readers for epigenetic DNA modifications on cytosine”
# Legend:
# Test in all cases: DAPPL (digital affinity profiling via proximity ligation, sequencing); 10 mM Tris-HCl pH 7.5, 50 mM NaCl, 1 mM DTT, 4% glycerol, room temperature, 30 min; GST-TFs on glutathione beads, 16-mer random dsDNA library, 0.1% formaldehyde crosslink after washing; high values mean tight binding
# Settings in all cases: protein: recombinant; tags: N-terminal GST; dsDNA, one strand shown
# [1] = target: ETV1 (Homo sapiens, UniProt P50549 1-477)
# Sequence of ETV1 (P50549 whole entry, the tested form may be a part): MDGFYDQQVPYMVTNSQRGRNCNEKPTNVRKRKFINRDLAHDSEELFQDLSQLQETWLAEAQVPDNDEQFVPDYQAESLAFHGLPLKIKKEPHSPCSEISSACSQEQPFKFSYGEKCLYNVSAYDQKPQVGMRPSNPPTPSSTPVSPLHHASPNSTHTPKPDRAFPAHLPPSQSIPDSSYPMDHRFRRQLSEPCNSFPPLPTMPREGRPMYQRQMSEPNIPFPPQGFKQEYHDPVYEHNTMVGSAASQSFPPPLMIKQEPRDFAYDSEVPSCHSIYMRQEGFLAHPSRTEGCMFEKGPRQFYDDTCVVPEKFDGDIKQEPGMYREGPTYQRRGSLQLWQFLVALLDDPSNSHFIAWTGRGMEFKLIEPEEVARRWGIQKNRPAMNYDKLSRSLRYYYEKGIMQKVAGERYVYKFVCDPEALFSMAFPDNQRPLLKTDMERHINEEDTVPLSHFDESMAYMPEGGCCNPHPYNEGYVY
# Outline: (§1)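 Sequencing on an Illumina NextSeq500 followed washing, crosslinking with 0.1% formaldehyde, proximity ligation (BsaI/T4 ligase, 1 h, 37 °C) and PCR amplification of pools that had been incubated for 30 min at room temperature with 200 nmole of a random double-stranded 16-mer DNA library in Tris/NaCl/DTT/glycerol buffer. Each pool held DNA-barcoded human transcription factors, expressed in yeast as GST fusions and captured on glutathione beads, plus a tag-only sample. Binding signal is a hexamer's read frequency for a factor divided by its frequency in the tag-only sample.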
# [2] = target: T1, ERF (Homo sapiens, UniProt P50548 1-548)
# T1 sequence: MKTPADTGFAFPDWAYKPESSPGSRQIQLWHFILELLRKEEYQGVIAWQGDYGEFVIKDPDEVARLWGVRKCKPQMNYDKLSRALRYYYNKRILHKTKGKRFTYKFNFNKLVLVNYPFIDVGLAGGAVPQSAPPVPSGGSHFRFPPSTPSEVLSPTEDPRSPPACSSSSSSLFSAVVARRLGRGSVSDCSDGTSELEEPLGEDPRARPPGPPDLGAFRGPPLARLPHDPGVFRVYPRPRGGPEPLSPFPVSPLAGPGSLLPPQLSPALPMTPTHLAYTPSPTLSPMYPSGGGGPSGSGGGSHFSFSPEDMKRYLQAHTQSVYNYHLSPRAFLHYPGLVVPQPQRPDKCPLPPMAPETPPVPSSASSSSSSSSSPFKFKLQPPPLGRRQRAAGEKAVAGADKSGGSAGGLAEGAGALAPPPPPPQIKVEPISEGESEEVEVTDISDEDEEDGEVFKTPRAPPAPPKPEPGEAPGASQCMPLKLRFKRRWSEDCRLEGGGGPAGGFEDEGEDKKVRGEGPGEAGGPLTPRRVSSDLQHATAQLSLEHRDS
# Outline: as §1
# [3] = target: T2, ETV3L (Homo sapiens, UniProt Q6ZN32 1-361)
# T2 sequence: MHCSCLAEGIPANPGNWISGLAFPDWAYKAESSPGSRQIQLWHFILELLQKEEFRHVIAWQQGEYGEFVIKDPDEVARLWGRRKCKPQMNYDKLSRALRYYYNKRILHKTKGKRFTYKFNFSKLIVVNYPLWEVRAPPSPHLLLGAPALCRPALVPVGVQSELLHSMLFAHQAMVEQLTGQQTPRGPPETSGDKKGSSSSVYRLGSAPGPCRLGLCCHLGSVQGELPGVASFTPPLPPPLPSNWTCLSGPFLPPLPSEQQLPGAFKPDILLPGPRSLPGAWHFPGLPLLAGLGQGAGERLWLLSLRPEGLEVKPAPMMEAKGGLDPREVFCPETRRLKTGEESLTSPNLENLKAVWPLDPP
# Outline: as §1
# [4] = target: T3, ETS2 (Homo sapiens, UniProt P15036 1-469)
# T3 sequence: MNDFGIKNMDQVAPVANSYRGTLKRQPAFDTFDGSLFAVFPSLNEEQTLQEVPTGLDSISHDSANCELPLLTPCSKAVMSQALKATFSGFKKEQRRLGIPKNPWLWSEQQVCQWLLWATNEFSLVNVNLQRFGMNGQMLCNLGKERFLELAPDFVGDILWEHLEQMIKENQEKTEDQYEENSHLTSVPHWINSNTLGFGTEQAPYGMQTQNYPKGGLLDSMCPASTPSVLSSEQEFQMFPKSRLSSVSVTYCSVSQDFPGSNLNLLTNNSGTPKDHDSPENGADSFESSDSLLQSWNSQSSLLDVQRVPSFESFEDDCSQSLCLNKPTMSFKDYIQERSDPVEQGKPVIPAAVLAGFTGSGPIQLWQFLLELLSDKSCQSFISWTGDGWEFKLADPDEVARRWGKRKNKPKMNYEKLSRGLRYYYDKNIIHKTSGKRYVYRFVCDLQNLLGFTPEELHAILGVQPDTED
# Outline: as §1
# [5] = target: T4, SPDEF (Homo sapiens, UniProt O95238 1-335)
# T4 sequence: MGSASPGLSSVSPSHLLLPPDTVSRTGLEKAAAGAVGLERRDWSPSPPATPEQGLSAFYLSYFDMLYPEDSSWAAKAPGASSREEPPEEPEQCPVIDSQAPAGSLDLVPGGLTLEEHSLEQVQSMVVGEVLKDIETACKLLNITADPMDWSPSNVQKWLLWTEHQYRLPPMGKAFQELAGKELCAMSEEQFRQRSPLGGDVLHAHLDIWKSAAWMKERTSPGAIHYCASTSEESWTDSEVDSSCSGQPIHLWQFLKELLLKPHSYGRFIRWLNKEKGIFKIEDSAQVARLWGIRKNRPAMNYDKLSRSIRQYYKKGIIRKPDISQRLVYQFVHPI
# Outline: as §1
# [6] = target: T5, ETV7 (Homo sapiens, UniProt Q9Y603 1-341)
# T5 sequence: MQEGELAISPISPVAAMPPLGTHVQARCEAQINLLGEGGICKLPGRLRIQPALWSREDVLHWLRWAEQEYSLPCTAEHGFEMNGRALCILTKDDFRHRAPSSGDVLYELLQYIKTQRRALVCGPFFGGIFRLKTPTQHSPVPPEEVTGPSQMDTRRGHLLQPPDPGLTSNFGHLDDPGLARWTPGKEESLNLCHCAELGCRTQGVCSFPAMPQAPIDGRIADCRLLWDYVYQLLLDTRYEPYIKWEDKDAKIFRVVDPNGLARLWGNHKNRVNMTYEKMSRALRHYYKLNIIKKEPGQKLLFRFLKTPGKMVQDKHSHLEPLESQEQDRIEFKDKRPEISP
# Outline: as §1
# [7] = target: T6, ELF5 (Homo sapiens, UniProt Q9UKW6-2 1-255)
# T6 sequence: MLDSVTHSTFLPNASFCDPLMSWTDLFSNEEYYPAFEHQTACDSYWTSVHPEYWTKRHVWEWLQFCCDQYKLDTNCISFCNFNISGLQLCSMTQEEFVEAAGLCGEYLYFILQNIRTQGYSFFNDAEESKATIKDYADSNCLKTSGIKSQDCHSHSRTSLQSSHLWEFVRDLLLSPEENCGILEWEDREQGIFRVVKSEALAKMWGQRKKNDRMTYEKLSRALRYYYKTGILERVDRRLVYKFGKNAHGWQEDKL
# Outline: as §1
# [8] = target: T7, ETV3 (Homo sapiens, UniProt P41162-2 1-143)
# T7 sequence: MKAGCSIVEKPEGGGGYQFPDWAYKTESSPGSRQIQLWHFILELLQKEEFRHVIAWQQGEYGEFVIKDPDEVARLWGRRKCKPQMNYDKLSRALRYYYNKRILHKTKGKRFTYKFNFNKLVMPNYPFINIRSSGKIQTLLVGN
# Outline: as §1
# [9] = target: ETV6 (Homo sapiens, UniProt P41212 1-452)
# Sequence of ETV6 (P41212 whole entry): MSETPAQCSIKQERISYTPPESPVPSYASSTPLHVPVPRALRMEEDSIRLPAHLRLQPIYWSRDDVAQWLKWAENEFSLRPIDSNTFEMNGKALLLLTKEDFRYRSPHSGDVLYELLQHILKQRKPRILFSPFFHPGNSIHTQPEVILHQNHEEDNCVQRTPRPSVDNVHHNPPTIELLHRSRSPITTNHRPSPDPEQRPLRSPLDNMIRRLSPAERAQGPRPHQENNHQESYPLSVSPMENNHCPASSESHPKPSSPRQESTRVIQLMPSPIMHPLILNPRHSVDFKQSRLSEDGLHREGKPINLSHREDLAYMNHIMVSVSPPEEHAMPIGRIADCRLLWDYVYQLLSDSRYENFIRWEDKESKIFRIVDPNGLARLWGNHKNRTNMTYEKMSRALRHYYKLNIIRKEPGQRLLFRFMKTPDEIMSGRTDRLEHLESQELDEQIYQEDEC
# Outline: as §1
sequence,measurement,setting,value
AAGCTT,binding signal,[1],"1.31 fold enrichment (6-mer frequency, TF over GST control)"
same,binding signal,[2],"1.29 fold enrichment (6-mer frequency, TF over GST control)"
same,binding signal,[3],"1.31 fold enrichment (6-mer frequency, TF over GST control)"
same,binding signal,[4],"1.19 fold enrichment (6-mer frequency, TF over GST control)"
same,binding signal,[5],"1.14 fold enrichment (6-mer frequency, TF over GST control)"
same,binding signal,[6],"1.38 fold enrichment (6-mer frequency, TF over GST control)"
same,binding signal,[7],"1.31 fold enrichment (6-mer frequency, TF over GST control)"
same,binding signal,[8],"1.2 fold enrichment (6-mer frequency, TF over GST control)"
same,binding signal,[9],"1.3 fold enrichment (6-mer frequency, TF over GST control)"
